Assay results from PubChem BioAssay (NCATS).
Results filed as inconclusive are left out. The source made the active and inactive calls. The call rests on the fitted dose curve; in most records, active means well fitted curve in the direction sought with a large enough effect; inconclusive means small, poorly fitted or top-dose-only effect, or another doubt; inactive means no such curve, though single readings can be large; an effect the other way counts as inactive or inconclusive.

Legend:
[1] = molecular target: Voltage-gated inwardly rectifying potassium channel KCNH2 (Homo sapiens) (UniProt Q12809); assay: qHTS Assay for Small Molecule Inhibitors of the Human hERG Channel Activity (AID 588834);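 further: top concentration of the series differs between compounds; lower thallium flux fluorescence means stronger hERG block; nearly all actives have a fitted effect of over 50% in size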
Chain of Voltage-gated inwardly rectifying potassium channel KCNH2 (Homo sapiens) (Q12809 whole entry, looked up): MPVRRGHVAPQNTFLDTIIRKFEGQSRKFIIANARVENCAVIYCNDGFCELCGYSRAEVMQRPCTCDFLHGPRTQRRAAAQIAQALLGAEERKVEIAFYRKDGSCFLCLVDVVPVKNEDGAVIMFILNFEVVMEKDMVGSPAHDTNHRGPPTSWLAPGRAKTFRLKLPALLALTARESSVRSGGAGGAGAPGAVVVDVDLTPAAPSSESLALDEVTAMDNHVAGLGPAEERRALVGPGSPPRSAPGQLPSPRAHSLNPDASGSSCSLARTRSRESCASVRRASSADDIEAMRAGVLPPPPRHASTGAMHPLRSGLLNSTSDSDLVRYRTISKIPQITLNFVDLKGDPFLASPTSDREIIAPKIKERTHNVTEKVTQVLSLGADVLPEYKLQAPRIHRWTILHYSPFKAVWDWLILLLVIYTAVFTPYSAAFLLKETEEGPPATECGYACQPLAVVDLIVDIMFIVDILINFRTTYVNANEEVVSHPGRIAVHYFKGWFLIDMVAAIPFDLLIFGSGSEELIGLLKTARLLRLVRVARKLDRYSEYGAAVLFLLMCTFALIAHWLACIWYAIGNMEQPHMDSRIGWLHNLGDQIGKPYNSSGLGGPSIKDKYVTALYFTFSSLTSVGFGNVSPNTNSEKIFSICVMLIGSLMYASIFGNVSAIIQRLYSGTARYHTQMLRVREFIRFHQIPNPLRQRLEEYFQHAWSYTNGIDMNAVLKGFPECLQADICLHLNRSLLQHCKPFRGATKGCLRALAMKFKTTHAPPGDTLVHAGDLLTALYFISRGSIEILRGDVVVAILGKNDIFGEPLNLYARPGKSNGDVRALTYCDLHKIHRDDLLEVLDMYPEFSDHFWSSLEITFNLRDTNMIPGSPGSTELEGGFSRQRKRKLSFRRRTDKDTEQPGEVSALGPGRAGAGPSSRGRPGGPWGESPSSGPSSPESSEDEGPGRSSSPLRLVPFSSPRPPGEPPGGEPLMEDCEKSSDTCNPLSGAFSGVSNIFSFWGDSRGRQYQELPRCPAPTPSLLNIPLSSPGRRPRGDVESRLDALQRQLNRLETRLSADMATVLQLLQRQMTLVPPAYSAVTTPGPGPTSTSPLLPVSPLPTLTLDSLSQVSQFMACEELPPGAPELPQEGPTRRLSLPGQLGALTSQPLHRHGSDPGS
In short: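 Kinetic FDSS fluorescence; U2OS + hERG BacMam (~100 virus particles/cell); FluxOR Tl+ flux; ~10 min cpd; AC50 (Hill).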

[2] = qHTS of Trypanosoma Brucei Inhibitors: LOPAC Validation (AID 624147)
In short: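 Assay buffer: 50 mM TEA pH 7.2, 100 mM KCl, 10 mM MgCl2, 0.05% BSA, 0.01% Tween-20. Pyruvate kinase from T. brucei plus substrate met compound, then ADP (130 uM final). Luminescence was read post 45 min RT.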

[3] = molecular target: Glucagon-like peptide 1 receptor (Homo sapiens) (UniProt P43220); assay: qHTS of GLP-1 Receptor Agonists: LOPAC Validation (AID 624148);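 further: luminescence from a luciferase reporter switched on by cAMP; higher luminescence signal means agonism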
Chain of Glucagon-like peptide 1 receptor (Homo sapiens) (P43220 whole entry, looked up): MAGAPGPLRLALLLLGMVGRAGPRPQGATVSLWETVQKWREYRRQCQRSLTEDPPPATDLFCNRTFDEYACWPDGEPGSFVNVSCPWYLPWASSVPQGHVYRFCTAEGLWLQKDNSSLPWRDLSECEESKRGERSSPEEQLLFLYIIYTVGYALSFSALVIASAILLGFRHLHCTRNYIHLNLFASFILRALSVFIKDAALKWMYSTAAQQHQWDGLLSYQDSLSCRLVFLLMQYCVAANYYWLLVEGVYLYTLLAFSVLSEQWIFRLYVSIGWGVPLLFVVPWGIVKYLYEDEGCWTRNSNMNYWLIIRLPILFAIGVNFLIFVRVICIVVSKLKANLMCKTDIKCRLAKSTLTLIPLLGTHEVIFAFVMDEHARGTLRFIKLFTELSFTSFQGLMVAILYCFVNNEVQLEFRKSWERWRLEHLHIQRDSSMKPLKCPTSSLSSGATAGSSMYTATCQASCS
In short: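 Agonism scored as increased luciferase luminescence driven by cAMP in HEK293 clones carrying GLP-1R. Cells settled 12 hours, received compound for 4-6 hr at 37 deg C, 5% CO2, and were read after 12 min detection reagent at RT.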

[4] = qHTS of Nrf2 Activators: LOPAC Validation (AID 624149)
In short: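 ARE reporter activation measured in AREc32 firefly luciferase cells after 24 hr compound exposure; Steady-Glo luminescence.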

[5] = HTS Assay for Allosteric Antagonists of the Human D2 Dopamine Receptor: Hit Validation in HTRF (AID 624455);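 further: stable D1 dopamine receptor cell line scored for blocking the D1 response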
In short: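 Signal from an HTRF read-out in D1-expressing stable cells gave hit activity as inhibition of the D1 response.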

Measured: Potency

CNc1ncnc2c1ncn2[C@H]1C[C@H](OP(=O)(O)O)[C@@H](COP(=O)(O)O)O1
inactive: [1] | [2] | [3] | [4] | [5]

CC1=C(C(=O)O)N2C(=O)[C@@H](NC(=O)C(N)C3=CCC=CC3)[C@H]2SC1 (some centres undefined)
inactive: [1] | [2] | [3] | [4] | [5]

CCSC(=N)N
inactive: [1] | [2] | [3] | [4] | [5]

Cc1nc2c(OCc3ccccc3)cccn2c1CC#N
inactive: [1] | [2] | [3] | [5]
